Calls of active or inactive are those of the source. No stated cut-off is given here; in the data, active means inhibition above about 65%; inactive means the rest.
What follows are compounds tested on Antitargets (assay: Fam108b inhibitors and proteome off-target selectivity – biochemical, gel-based ABPP, recombinant soluble Fam108b, HTS hits, complex proteome, late-stage follow-up (AID 588651;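 further: Fam108b spiked into mouse brain membrane proteome; tested at 20 µM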)). Settings: FP-rhodamine labeling in proteome.

outcome, inactive:
O=C1C(Cl)=C(Nc2ccc3cn[nH]c3c2)C(=O)c2ccccc21
Cc1[nH]c2c(C)cccc2c1CCNC(=O)c1ccc2c(c1[N+](=O)[O-])C(=O)c1ccccc1C2=O
CC1CCN(S(=O)(=O)c2ccc(C(=O)Nc3ccccc3-c3nc4ccccc4[nH]3)cc2)CC1
COc1cccc(C=NNc2nc(Nc3ccc([N+](=O)[O-])cc3)nc(N3CCCC3)n2)c1O
CCOC(=O)c1sc(NC(=O)Nc2ccc(Cl)cc2)cc1C
O=[N+]([O-])c1ccc(NN=Cc2ccccc2O)cc1
CCN(c1ccccc1)S(=O)(=O)c1ccc(NC(=O)c2nc(S(C)(=O)=O)ncc2Cl)cc1
COc1cc2c(cc1NC(=S)Nc1cccc(C(F)(F)F)c1)oc1ccccc12
Cc1ccnc(N=Cc2nc(-c3ccccc3Br)oc2O)c1
CCCCCCCCCCCCCCCC[n+]1ccc(C=NO)cc1
COc1cc2c(cc1NC(=O)Nc1ccccc1)oc1ccccc12
Cc1cc(C(C#N)c2ccc(Cl)cc2)c(Cl)cc1NC(=O)c1cc(I)cc(I)c1O (configuration not stated)
COc1ccc2ccccc2c1C(O)c1nccn1C (configuration not stated)
Oc1ccc(C2Nc3cccc4cccc(c34)N2)c(O)c1
O=C(O)c1ccc(S(=O)(=O)/N=C2\C=C(Nc3ccccc3F)C(=O)c3ccccc32)cc1

outcome, active:
CCOc1cc(/C=C2\C(=O)N(c3nc(-c4ccc(Br)cc4)cs3)N=C2c2ccccc2)ccc1O
Oc1cccc2cc3cccc(O)c3c(O)c12

Reference: PubChem BioAssay AID588651 (The Scripps Research Institute Molecular Screening Center, 2011)
